An excerpt weighted towards active compounds, which were near 3.3% of everything screened.
FGF22 binding – FGF22 (human) thermal shift binding; Q9HCT0; recombinant FGF22 thermal shift, SYPRO orange fluorescence; percent of sucrose octasulfate shift, DMSO zero; activity (Tm shift, normalised), % at 9.99 µM; 340,000 compounds, 1.5% hits; AID 651658;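 active means mean Tm shift, scaled 0 neutral to 100 positive control, at about 1.3% or above, every replicate too, limit read from the data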
Target sequence (Q9HCT0 whole entry, looked up): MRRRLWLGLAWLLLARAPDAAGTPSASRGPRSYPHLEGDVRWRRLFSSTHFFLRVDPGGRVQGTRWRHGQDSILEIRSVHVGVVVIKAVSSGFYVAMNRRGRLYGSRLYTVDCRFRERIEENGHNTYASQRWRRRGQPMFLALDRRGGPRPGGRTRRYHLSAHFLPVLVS
SIRT5 inh – sirtuin-5 (human) deacylase inhibition; Q9NXA8; Purified SirT5, succinyl-peptide AMC, trypsin-coupled fluorescence; 330,000 compounds, 1.1% hits; inhibition, % at 15 µM; in the data active means inhibition above about 15%
Casp6 inh – blocks human caspase-6 cleavage activity; purified caspase-6, Z-VEID-R110 cleavage fluorescence; inhibition, % at 12.5 µM; 350,000 compounds, 0.53% hits;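 active means mean inhibition across replicates at least about 35%, with every replicate also reaching that limit, limit read from the data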
Target sequence (P55212 24-179 limits assumed): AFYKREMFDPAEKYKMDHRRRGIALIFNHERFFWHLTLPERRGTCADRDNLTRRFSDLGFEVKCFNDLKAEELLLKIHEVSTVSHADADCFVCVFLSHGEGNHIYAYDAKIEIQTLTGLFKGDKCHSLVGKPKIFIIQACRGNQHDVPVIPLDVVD
Target sequence (P55212 194-293 limits assumed): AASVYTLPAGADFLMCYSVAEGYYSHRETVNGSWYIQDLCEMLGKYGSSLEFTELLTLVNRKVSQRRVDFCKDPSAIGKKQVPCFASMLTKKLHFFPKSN
GSIS activator – primary screen for activators of insulin secretion dependent on glucose, INS-1E cells, GLuc reporter luminescence; AID 743287; 370,000 compounds, 0.61% hits; INS-1E GLuc reporter insulin secretion, 2-3 h; activation, % at 16.6 µM;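 active means lowest replicate activation of at least 40%, so every replicate reaches that level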
ERAP1 inh – blocks human ERAP1 aminopeptidase activity. Q9NZ08. recombinant ERAP1, Leu-AMC fluorescence, 60 min. inhibition, % at 10.7 µM. 340,000 compounds, 0.15% hits. AID 652197;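 active means mean replicate inhibition of at least 30%, or all replicates individually reaching that 30% level; inactive means mean below 30% and not every replicate reaching it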
Numbers stand for hits; n = inactive; x = no result shown.

SMILES	FGF22 binding	SIRT5 inh	Casp6 inh	GSIS activator	ERAP1 inh
O=C(NCc1ccccc1)N[C@@H](Cc1ccccc1)C(=O)O	x	x	x	n	x
C[C@H]1CN([C@@H](C)CO)C(=O)c2ccccc2-c2ccccc2CO[C@@H]1CN(C)C(=O)Nc1ccccc1C(F)(F)F	n	21	n	n	n
CCOP(=O)(OCC)C(NC(=O)Nc1ccccc1)c1ccccc1 (configuration not stated)	n	n	n	n	n
CCC(=O)N(C)C[C@@H]1Oc2ncc(-c3ccccc3F)cc2C(=O)N([C@H](C)CO)C[C@H]1C	n	n	n	n	n
CCOC(=O)C1(C)/C(=N/Nc2ccccc2OC)C(=O)C(=O)N1c1ccccc1 (configuration not stated)	43.0	n	n	n	n
CS(=O)(=O)Nc1cccc(C2=NN(C(=O)CCC(=O)O)C(c3cccs3)C2)c1 (configuration not stated)	n	n	n	n	n
CC(C)(C)C(=O)/C=c1\s/c(=C\c2ccc(-c3ccc([N+](=O)[O-])cc3)o2)c(=O)n1CC(=O)NC(N)=O	43.9	n	n	x	n
Cc1ccc2c(c1)N(C(C)C(=O)NCc1ccccn1)C(=O)CO2 (configuration not stated)	n	n	n	n	n
CC1(C)N=C(N)NC(Nc2ccccc2Cl)=N1	43.0	n	n	n	n
O=C(N/N=C/c1oc(O)c2ccccc12)c1ccccc1	44	n	n	n	n
CN1CCN(C(=O)C[C@@H]2C[C@H]3c4cc(NC(=O)Nc5ccc(F)cc5)ccc4O[C@H]3[C@@H](CO)O2)CC1	n	n	n	n	n
Cc1ccc(NC(=O)c2ccccc2Cl)cc1-n1cnnn1	44	n	n	n	n
COc1ccc(C(=O)C2CCN(C(=S)Nc3ccc(F)cc3)CC2)cc1	n	n	n	n	n
O=C(CSc1ccc2nnc(-c3cccs3)n2n1)N1CCOCC1	n	n	n	n	n
CCN(CC)CCN1CCn2c3c(c4cc(C)ccc42)CCCC31 (configuration not stated)	43	n	n	n	n
O=C1NC(=S)NC1=Cc1ccco1	n	n	44	n	n
O=Cc1ccc([B-](F)(F)F)o1	n	n	n	n	n
CC(=O)N1[C@@H](CO)[C@@H](c2ccccc2)[C@@H]1CN(C(=O)c1cccc(F)c1)C(C)C	n	n	n	n	n
Cc1ccc(Cc2cnc(N3C(=N)SC(C)C3=O)s2)cc1 (configuration not stated)	43	n	n	x	n
NCC[C@@H]1CC[C@H](NS(=O)(=O)Cc2ccccc2)[C@@H](CO)O1	n	n	n	n	n
C[C@@H]1CN([C@H](C)CO)C(=O)Cc2cc(NS(=O)(=O)c3cn(C)cn3)ccc2O[C@@H]1CN(C)S(=O)(=O)c1ccc(Cl)cc1	n	n	x	n	n
COc1ccc(-c2cc(C(=O)NC(Cc3cc4ccccc4[nH]3)C(=O)O)c(C)o2)cc1OC (configuration not stated)	n	n	48	n	n
Cn1cnc(CCNC(=O)C[C@@H]2CC[C@@H]3[C@H](COC[C@@H](O)CN3C(=O)Nc3ccc(Cl)cc3)O2)c1	n	19	n	n	n
CC(=O)OCC1OC(n2ncc(=O)n(Cc3ccccc3)c2=O)C(OC(C)=O)C1OC(C)=O (configuration not stated)	n	n	n	n	n
O=C1NCCOCn2nncc2CC[C@H]1Cc1cccc(Cl)c1	x	x	x	n	x
SMILES	FGF22 binding	SIRT5 inh	Casp6 inh	GSIS activator	ERAP1 inh
Cc1ccc(S(=O)(=O)N(C)C[C@H]2Oc3cc(C#Cc4ccncc4)ccc3S(=O)(=O)N([C@@H](C)CO)C[C@@H]2C)cc1	n	n	n	n	n
CN1C=C/C(=C\c2cc[n+](C)c3ccccc23)c2ccccc21	n	n	n	n	80
CC1=CCC(C(=O)O)C(C(=O)NC2CCCCC2)C1 (configuration not stated)	n	n	41	n	n
Cc1ccc(NC(=O)CN2C(=O)N/C(=C/c3ccc4c(c3)OCCO4)C2=O)cc1	n	n	n	n	n
C[C@H]1CN([C@@H](C)CO)C(=O)c2cc(C3=CCCC3)cnc2O[C@H]1CN(C)Cc1ccc(C(=O)O)cc1	n	n	n	n	n
CC(C)NC(=O)N1C[C@@H]2[C@H](c3ccccc31)[C@H](CO)N2C(=O)Nc1ccc(F)cc1	n	n	n	n	n
Cc1ccc(C2=NN(C(=O)c3ccco3)C(O)(C(F)(F)F)C2)cc1 (configuration not stated)	44	n	n	n	n
COC(=O)c1ccc(NC(=O)CCS(=O)(=O)c2ccc(Br)s2)cc1	x	x	x	n	x
CCOc1ccc(CCNC(=O)COC(=O)Cn2cnc3ccccc3c2=O)cc1OCC	n	n	n	x	n
O=C(CNCc1ccccc1)NCCCN1CCCC1=O	n	17	n	n	n
O=c1[nH]c(CN2CCOCC2)nc2ccccc12	43	n	n	n	n
Cc1cc(/C=C2/NC(=O)NC2=O)c(C)n1-c1ccc(N2CCOCC2)cc1	43	n	n	n	n
N#CC1=C(N)OC2=C(C(=O)CC(c3ccccc3)C2)C1c1cccnc1 (configuration not stated)	x	x	x	47	x
Cc1ccc(C)c(N2CCN(C(=O)CCS(=O)(=O)c3ccc4c(c3)NC(=O)CO4)CC2)c1	n	n	71	n	n
Cc1cc(/C=C2\SC(=O)NC2=O)c(C)n1-c1ccc(N(C)C)cc1	n	n	n	n	n
C[C@@H]1CCCCO[C@@H](CN(C)Cc2ccc(C(=O)O)cc2)[C@@H](C)CN([C@H](C)CO)C(=O)c2cc(NC(=O)c3ccncc3)ccc2O1	n	n	n	n	n
Cc1ccc2nc(N3CCN(C(=O)CCCC(=O)O)CC3)nc(-c3ccccc3)c2c1	n	n	n	57	n
C[C@@H]1CN([C@@H](C)CO)C(=O)c2cc(NC(=O)CCN3CCOCC3)ccc2O[C@@H]1CN(C)S(=O)(=O)c1cccs1	n	n	n	n	n
O=C(O)c1cc(-c2ccc(/C=N/N3C(=O)C4C5C=CC(C6CC56)C4C3=O)o2)ccc1Cl (configuration not stated)	43	n	n	n	n
CC(=O)c1ccc2c(c1)N(Cc1ccccc1)C(=O)C(C)S2 (configuration not stated)	n	x	n	50	n
C[C@@H]1CN([C@@H](C)CO)C(=O)c2ccccc2-c2ccccc2CO[C@@H]1CN(C)Cc1cccc2c1OCCCO2	x	x	x	n	x
CCCNC(=O)N1CC2(C1)[C@H](c1ccccc1)[C@H](CO)N2C(=O)C1CC1	n	24	n	n	n
O=C(C[C@@H]1CC[C@H]2[C@@H](COC[C@@H](O)CN2C(=O)Nc2cc(Cl)cc(Cl)c2)O1)NCC1CC1	n	n	n	n	n
O=C(CN1C(=O)C(=O)c2ccccc21)OCN1C(=O)c2ccccc2C1=O	43	n	n	n	n
CCN1CCN(Cc2ccc(NC(=O)c3ccc(C)c(NC(=O)c4c[nH]c5cc(C(F)(F)F)ccc5c4=O)c3)cc2C(F)(F)F)CC1	n	n	n	n	n
Cc1cccc(NC(=O)Cn2nnc(-c3cccs3)n2)c1C	x	25	n	n	n
COCC(=O)N1[C@@H]2CN(C(=O)Nc3ccccc3F)c3ccccc3[C@@H]2[C@@H]1CO	n	n	36	n	n
